Measurements as given in PubChem BioAssay (Tox21).
Several values for one entry are separate records, joined by “and”; a condition that tells them apart may be missing. Equal entries are not always repeated. Records with an inconclusive call do not appear. Entries that show only a call come without a potency. Activity calls are given as the source filed them. Unless noted, calls follow the shape of the dose curve; as a rule, active = well fitted curve in the direction sought with a large enough effect in the repeat runs; inconclusive = weak or mixed curves; inactive = no such curve, though single readings can be large; an effect the other way counts as inactive or inconclusive.

Columns and labels:
[1] = qHTS assay to identify aromatase inhibitors - cell viability counter screen (AID 743084);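 also: cells stimulated with testosterone during compound exposure; nearly all actives have a fitted effect of over 55% in size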
[2] = target: Aryl hydrocarbon receptor (Homo sapiens) (UniProt P35869); experiment: qHTS assay to identify small molecule that activate the aryl hydrocarbon receptor (AhR) signaling pathway (AID 743085); also: nearly all actives have a fitted effect of over 15% in size; also: potency is read from the fitted curve at half-maximal effect;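 as to activation: HG2L7.5c1 human HepG2 liver cells with stably integrated DRE-driven firefly reporter; series mostly up to about 70 µM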
Chain of Aryl hydrocarbon receptor (Homo sapiens) (P35869 whole entry, looked up): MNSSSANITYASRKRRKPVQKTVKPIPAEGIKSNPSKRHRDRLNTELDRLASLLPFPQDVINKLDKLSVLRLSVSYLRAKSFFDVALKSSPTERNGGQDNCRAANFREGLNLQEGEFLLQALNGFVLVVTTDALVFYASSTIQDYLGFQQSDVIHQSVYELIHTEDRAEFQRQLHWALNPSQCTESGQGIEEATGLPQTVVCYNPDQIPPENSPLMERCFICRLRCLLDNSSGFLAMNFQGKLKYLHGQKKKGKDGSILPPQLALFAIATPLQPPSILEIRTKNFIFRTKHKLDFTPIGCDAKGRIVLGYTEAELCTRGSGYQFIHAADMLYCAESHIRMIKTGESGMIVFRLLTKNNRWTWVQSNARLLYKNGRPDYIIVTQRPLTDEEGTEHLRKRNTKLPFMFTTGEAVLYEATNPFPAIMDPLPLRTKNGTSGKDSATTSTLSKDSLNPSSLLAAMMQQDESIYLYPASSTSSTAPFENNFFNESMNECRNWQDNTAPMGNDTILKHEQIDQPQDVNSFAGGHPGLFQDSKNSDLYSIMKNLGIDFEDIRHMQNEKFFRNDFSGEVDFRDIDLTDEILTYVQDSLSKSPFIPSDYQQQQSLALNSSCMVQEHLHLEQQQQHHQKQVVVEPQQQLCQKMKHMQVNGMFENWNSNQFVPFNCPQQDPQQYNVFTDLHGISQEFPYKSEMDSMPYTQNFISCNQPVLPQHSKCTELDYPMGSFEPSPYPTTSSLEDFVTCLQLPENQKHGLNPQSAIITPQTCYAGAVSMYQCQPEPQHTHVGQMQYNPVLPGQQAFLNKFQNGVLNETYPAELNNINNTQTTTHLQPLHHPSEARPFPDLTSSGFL
Summary of the method: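 Steps: seed HepG2-AhR-luc cells; allow 5 h at 37C; pin-transfer test compound or vehicle; incubate 24 h at 37C; add viability dye (30 min, 37C) and read fluorescence; add luciferase substrate (30 min, RT) and read luminescence.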

[3] = qHTS assay to identify small molecule that activate the aryl hydrocarbon receptor (AhR) signaling pathway - cell viability counter screen (AID 743086);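 also: HepG2 liver cells carrying the AhR DRE luciferase reporter; series mostly up to about 70 µM; nearly all actives have a fitted effect of over 45% in size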
Summary of the method: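 HepG2-AhR-luc (HG2L7.5c1) cells, 4000/well, were preincubated 5 h at 37C, exposed to compound in qHTS format for 24 hr at 37C, then given CellTiter-Fluor for 30 min; viability was read as fluorescence in the reporter wells.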

[4] = target: Peroxisome proliferator-activated receptor gamma (Homo sapiens) (UniProt P37231); experiment: qHTS assay to identify small molecule agonists of the peroxisome proliferator-activated receptor gamma (PPARg) signaling pathway (AID 743094; active = well fitted activation curve with a large enough effect in the signal ratio in the repeat runs, not every such curve was filed as active; the % refers to the signal ratio)
Chain of Peroxisome proliferator-activated receptor gamma (Homo sapiens) (P37231 whole entry, looked up): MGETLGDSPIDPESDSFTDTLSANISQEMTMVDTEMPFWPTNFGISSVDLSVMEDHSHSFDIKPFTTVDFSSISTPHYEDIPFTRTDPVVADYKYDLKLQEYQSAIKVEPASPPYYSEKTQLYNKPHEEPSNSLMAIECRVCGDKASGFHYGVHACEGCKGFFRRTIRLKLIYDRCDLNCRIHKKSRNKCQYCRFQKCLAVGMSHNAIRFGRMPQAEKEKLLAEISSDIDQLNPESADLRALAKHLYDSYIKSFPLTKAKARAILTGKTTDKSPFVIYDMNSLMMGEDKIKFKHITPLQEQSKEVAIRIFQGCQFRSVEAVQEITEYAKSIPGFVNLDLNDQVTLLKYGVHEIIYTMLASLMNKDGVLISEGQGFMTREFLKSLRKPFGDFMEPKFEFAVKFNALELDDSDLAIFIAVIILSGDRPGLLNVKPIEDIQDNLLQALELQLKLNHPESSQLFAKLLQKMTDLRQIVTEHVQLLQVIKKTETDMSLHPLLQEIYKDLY
Summary of the method: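 Stably transfected HEK293H cells (GeneBLAzer PPARg UAS-bla) were incubated with test substances for 17 h at 37C after a 5 h pre-incubation; beta-lactamase activity was then detected by FRET substrate fluorescence.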

[5] = target: Peroxisome proliferator-activated receptor gamma (Homo sapiens) (UniProt P37231); experiment: qHTS assay to identify small molecule antagonists of the peroxisome proliferator-activated receptor gamma (PPARg) signaling pathway (AID 743191; calls by dose curve; also: series mostly up to about 63 µM; nearly all actives have a fitted effect of over 30% in size)
Summary of the method: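 GeneBLAzer PPARg UAS-bla HEK293H cells carrying a UAS-driven beta-lactamase reporter were plated at 3000 cells/well, preincubated 5 h at 37C, then given compound for 17 h at 37C; LiveBLAzer B/G FRET substrate was read after 1 h at room temperature.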

[6] = qHTS assay to identify small molecule antagonists of the peroxisome proliferator-activated receptor gamma (PPARg) signaling pathway - cell viability counter screen (AID 743194); settings: Potency: co-treated with 50 nM rosiglitazone unless noted; also: nearly all actives have a fitted effect of over 55% in size
Summary of the method: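 PPARg-UAS-bla HEK293H cells were plated, rested 5 h at 37 C, then treated with compounds plus rosiglitazone (50 nM final) for 17 h at 37 C; viability was then read by CellTiter-Glo luminescence after 30 min at room temperature.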

[7] = qHTS assay for small molecule agonists of the antioxidant response element (ARE) signaling pathway (AID 743202; active = well fitted activation curve with a large enough effect in the signal ratio in the repeat runs, not every such curve was filed as active; the % refers to the signal ratio; also: potency is read from the fitted curve at half-maximal effect)
Summary of the method: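 Compounds delivered in DMSO to ARE-bla HepG2 cells (2,000 cells/well, pre-incubated 5 h) and left 16 h at 37 C. LiveBLAzer B/G FRET substrate then added for 2 h at RT before fluorescence reading.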

[8] = qHTS assay for small molecule activators of the heat shock response signaling pathway - cell viability counter screen (AID 743209); also: nearly all actives have a fitted effect of over 50% in size
Summary of the method: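 Quantitative HTS format, Tox21 10K library. HeLa cells carrying an HSE-driven beta-lactamase reporter were treated 5 h at 37 C, then assessed for viability by CellTiter-Glo luminescence.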

[9] = qHTS assay for small molecule activators of the heat shock response signaling pathway (AID 743210; active = well fitted activation curve with a large enough effect in the signal ratio in the repeat runs, with a control signal flat, not every such curve was filed as active; the % refers to the signal ratio;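 also: HeLa cells with beta-lactamase reporter driven by heat shock elements; series mostly up to about 63 µM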)
Summary of the method: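 Reporter gene assay: HeLa cells stably bearing an HSE-bla construct, compound treatment 5 h at 37 C, LiveBLAzer substrate 2.5 h at RT, fluorescence intensity.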

[10] = qHTS assay for small molecule agonists of the antioxidant response element (ARE) signaling pathway - cell viability counter screen (AID 743203; calls by dose curve; also: nearly all actives have a fitted effect of over 55% in size)
Summary of the method: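 Cells (ARE-bla HepG2, 2,000/well) receive DMSO-dissolved compounds after a 5 hrs rest. Plates incubate 16 hrs at 37C/5% CO2. CellTiter-Glo luminescence is then recorded after 30 min at room temperature.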

Row | Compound | Potency [1] | Potency [2] | Potency [3] | Potency [4] | Potency [5] | Potency [6] | Potency [7] | Potency [8] | Potency [9] | Potency [10]
1 | CC(=O)OC/C=C(\C)CCC=C(C)C | inactive | inactive | inactive | inactive | inactive | inactive | inactive | inactive | inactive | –
2 | COC(=O)CCCCC(=O)OC | inactive | inactive | inactive | inactive | inactive | inactive | inactive | inactive | inactive | –
3 | Cc1cccc(C)c1[N+](=O)[O-] | inactive | inactive | inactive | inactive | inactive | inactive | inactive | inactive | inactive | –
4 | OCC(CO)(CO)CO | inactive | inactive | inactive | inactive | inactive | inactive | inactive | inactive | inactive | –
5 | CC/C=C(\C(=O)N[C@@H]1C(=O)N2C(C(=O)OCOC(=O)C(C)(C)C)=C(COC(N)=O)CS[C@H]12)c1csc(N)n1 | inactive | inactive | inactive | inactive | inactive | inactive | – | inactive | inactive | inactive
6 | CN=C(NC#N)NCCSCc1nc[nH]c1C | inactive | inactive | inactive | inactive | inactive | inactive | inactive | inactive | inactive | –
7 | OCc1ccc(Cl)cc1Cl | inactive | inactive | inactive | inactive | inactive | inactive | inactive | inactive | inactive | –
8 | Cc1ccncc1 | inactive | inactive | inactive | inactive | inactive | inactive | inactive | inactive | inactive | –
9 | O=C1CCCCCCCCCCC1 | inactive | inactive | inactive | inactive | inactive | inactive | – | inactive | inactive | inactive
10 | CCCN(CCC)C(=O)SCC | inactive | inactive | inactive | inactive | inactive | inactive | inactive | inactive | inactive | –
11 | CCCCCNCCCCC | inactive | inactive | inactive | inactive | inactive | inactive | inactive | inactive | inactive | inactive
12 | COC(=O)OC | inactive | inactive | inactive | inactive | inactive | inactive | – | inactive | inactive | inactive
13 | Oc1ccc(Cc2ccccc2O)cc1 | inactive | inactive | inactive | inactive | inactive | – | 30.6 µM (active) | inactive | inactive | –
14 | Nc1cccc(N)n1 | inactive | 52.6 µM (active) and 61.1 µM (active) | inactive | inactive | inactive | inactive | inactive | inactive | inactive | inactive
15 | O=Cc1ccc(CO)o1 | inactive | inactive | inactive | inactive | inactive | inactive | inactive | inactive | inactive | –
16 | CC(=O)OCCC(C)C | inactive | inactive | inactive | inactive | inactive | inactive | inactive | inactive | inactive | –
17 | Nc1cccc(C(F)(F)F)c1 | inactive | inactive | inactive | inactive | – | inactive | – | inactive | inactive | inactive
18 | CCCCC(CC)COC(=O)c1ccc(C(=O)OCC(CC)CCCC)cc1 (stereo not given) | inactive | inactive | inactive | inactive | inactive | inactive | inactive | inactive | inactive | inactive
19 | CCCOC(=O)NCCCN(C)C | inactive | inactive | inactive | inactive | inactive | inactive | – | inactive | – | inactive
20 | CC1=CC(=O)CC(C)(C)C1 | inactive | inactive | inactive | inactive | inactive | inactive | inactive | inactive | – | –
21 | Cc1cc(C)cc(O)c1 | inactive | inactive | inactive | inactive | – | inactive | inactive | inactive | inactive | inactive
22 | CCCCCCCC(=O)O | inactive | inactive | inactive | inactive | – | inactive | inactive | inactive | inactive | inactive
23 | Cc1ncc(CO)c(CO)c1O | inactive | inactive | inactive | inactive | inactive | inactive | inactive | inactive | inactive | –
24 | CCCCCCCCCCCCCC(=O)O | inactive | inactive | inactive | inactive | – | inactive | inactive | inactive | – | inactive
25 | CC(=O)OC(C)(C)C1CC=C(C)CC1 (stereo not given) | inactive | inactive | inactive | inactive | inactive | inactive | inactive | inactive | inactive | –
26 | NC(=O)NC(N)=O | inactive | inactive | inactive | inactive | inactive | – | inactive | inactive | inactive | –
27 | O=C1C(N(CO)C(=O)NCO)N(CO)C(=O)N1CO (stereo not given) | inactive | inactive | inactive | inactive | – | inactive | inactive | inactive | inactive | inactive
